Screening results: PubChem, National Center for Advancing Translational Sciences (NCATS)
ATXN viability – Viability Counterscreen for Primary qHTS for Inhibitors of ATXN expression. S2 cells (HEK-293 line with an ATXN2-luciferase reporter) viability, CellTiter-Fluor protease fluorescence, 24 h. Potency, µM (highest dose often 56.7 µM), usual class: cytotoxic. hit rate 0.49% among 400,000; further: nearly all actives have a fitted effect of over 40% in size
ATXN2 expr inh – Primary qHTS for Inhibitors of ATXN expression; hit rate 0.72% among 360,000; Potency, µM (top dose mostly 57 µM), hits mostly inhibitors; HEK-293 ATXN2-luciferase reporter, luminescence, 24 h; AID 1745845, 2022; further: nearly all actives have a fitted effect of over 55% in size
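ATXN2-luciferase reporter cells (luciferase flanked by upstream and downstream ATXN2 gene portions) were treated 24 h at 37 °C with compounds at up to 57 uM. SteadyGlo luminescence gave expression; GF-AFC fluorescence gave viability.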
DT40 TDP1 CPT – qHTS for Inhibitors of human tyrosyl-DNA phosphodiesterase 1 (TDP1): qHTS in cells in presence of CPT; chicken DT40 Tdp1-/-;hTDP1 cells + 20 nM CPT, ATP luminescence, 48 h; Potency, µM (titrated, usually from 46.2 µM), actives largely listed as inhibitors; hit rate 12% among 420,000; further: nearly all actives have a fitted effect of over 55% in size
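Chicken DT40 Tdp1-/- cells complemented with human TDP1, 400 cells/well, exposed to compounds plus 20 nM camptothecin for at least 48 h at 37 C; viability read as ATP content by CellTiter-Glo luminescence.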
HepG2 tox – qHTS for Inhibitors of TGF-b: Cytotox Counterscreen; Potency, µM (series often up to 46.1 µM), actives largely listed as cytotoxic; AID 588856, 2011; HepG2 CAGA-GFP viability, ATP luminescence, 18 h; hit rate 0.76% among 410,000
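CellTiter-Glo luminescence gave cytotoxicity after 18 hours at 37 degrees C. The cells were HepG2 CAGA-GFP in 1% FBS DMEM, stimulated with 500 pg/mL TGF-beta after compound addition. %Activity was normalised to no-cell wells (complete cell-killing) and DMSO (no toxicity), and curves were fitted and classified.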
TGFb inhibitor – qHTS for Inhibitors of TGF-b | AID 588855, 2011 | Potency, µM (highest dose often 46.1 µM), usual class: inhibitors | HepG2 CAGA-GFP TGF-b/SMAD3 reporter, GFP fluorescence, 18 h; TGF-beta stimulated, 500 pg/mL final | hit rate 1.2% among 410,000; further: nearly all actives have a fitted effect of over 65% in size
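Read-out: total well GFP (ex488/em500-530) summed from mean per-cell fluorescence. Cells: HEPG2 CAGA-GFP, 1% FBS DMEM, 18 h at 37 degrees C with 500 pg/mL final TGF-beta. Unstimulated wells served as the full-inhibition control; stimulated DMSO wells = 0%.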
DT40 TDP1 no CPT – qHTS for Inhibitors of human tyrosyl-DNA phosphodiesterase 1 (TDP1): qHTS in cells in absence of CPT; hit rate 15% among 420,000; Potency, µM (top dose mostly 46.2 µM), most hits filed as inhibitors; DT40 Tdp1-/- hTDP1 cells, no CPT, ATP luminescence, 48 h; further: nearly all actives have a fitted effect of over 55% in size
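DT40 Tdp1-/-;hTDP1 cells, no CPT (DMSO vehicle only), 400 cells/well; compounds pin-transferred; ≥48 hr, 37 °C; CellTiter-Glo 30 min RT dark, luminescence read.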
Numbers stand for hits. An excerpt weighted towards active compounds, which were near 17% of everything screened. The call rests on the fitted dose curve; in most records, active means well fitted curve in the direction sought with a large enough effect; inconclusive means small, poorly fitted or top-dose-only effect, or another doubt; inactive means no such curve, though single readings can be large; an effect the other way counts as inactive or inconclusive.

`O=C(NCCc1ccccc1Cl)C1CCC(=O)N(CC2CCCCC2)C1` (stereo not given) gave ATXN viability inactive, ATXN2 expr inh inactive, DT40 TDP1 CPT inactive, HepG2 tox inactive, TGFb inhibitor inactive and DT40 TDP1 no CPT inactive.
Screening COc1ccc2c(c1)C(=NN)c1cc(OC)ccc1-2 returned ATXN2 expr inh inconclusive, DT40 TDP1 CPT 16.4µM, HepG2 tox inactive, TGFb inhibitor inactive and DT40 TDP1 no CPT inconclusive.
`O=C(OCc1ccccc1)c1c(-c2ccccc2)oc2c1C(OCCO)CCC2` (stereo not given) gave ATXN viability inactive, ATXN2 expr inh inactive, DT40 TDP1 CPT inconclusive and DT40 TDP1 no CPT 16µM.
For Cc1cccc(OCC(=O)Nc2cc(-c3nc4cc(Cl)ccc4o3)ccc2C)c1 the results were DT40 TDP1 CPT 7.1µM, HepG2 tox inactive, TGFb inhibitor inconclusive and DT40 TDP1 no CPT inconclusive.
`C#CCOCCOCCOCCNc1nc(N2CCN(C(=O)CCCCCCCCCCNC(=O)[C@@H](CCSC)n3cc(CCO)nn3)CC2)nc(N2CCN(C(=O)CCCCCCCCCCNC(=O)[C@H]([C@@H](C)CC)n3cc(CCCCCN)nn3)CC2)n1` gave ATXN viability 14.1µM, ATXN2 expr inh 28.2µM, DT40 TDP1 CPT inconclusive, HepG2 tox inactive, TGFb inhibitor inconclusive and DT40 TDP1 no CPT 16.4µM.
CC(C)(C)OC(=O)N1CCC(c2c(C(=O)NCc3ccc4c(c3)OCO4)cnn2-c2ccc(F)cc2F)CC1 was read as DT40 TDP1 CPT inconclusive, HepG2 tox inactive, TGFb inhibitor 13µM and DT40 TDP1 no CPT inactive.
`CC1=NN(c2ccc(C)cc2)C(=O)/C1=C\C=C\c1ccccc1` gave ATXN viability inconclusive, ATXN2 expr inh inconclusive, DT40 TDP1 CPT 11.6µM, HepG2 tox inactive, TGFb inhibitor inconclusive and DT40 TDP1 no CPT 9.2µM.
Screening COc1ccc(CCNC(=O)c2cc(-c3ccc(C)cc3)nc3n[nH]c(-c4ccccc4)c23)cc1OC returned ATXN viability inactive, ATXN2 expr inh inactive, DT40 TDP1 CPT inactive, HepG2 tox inactive, TGFb inhibitor inactive and DT40 TDP1 no CPT inactive.
CCCCN1C(=O)N(CCc2ccc(F)cc2)S(=O)(=O)c2cc(C(F)(F)F)ccc21 was read as ATXN viability inconclusive, ATXN2 expr inh inactive, DT40 TDP1 CPT inactive, HepG2 tox inactive, TGFb inhibitor inactive and DT40 TDP1 no CPT inconclusive.
For CCOC(=O)[C@H]1[C@H]2COc3cc(OC)ccc3[C@@H]2N2C(=O)N(c3ccc(Cl)cc3)C(=O)[C@@]12C the results were ATXN viability inactive, ATXN2 expr inh inactive, DT40 TDP1 CPT 18.4µM, HepG2 tox inactive, TGFb inhibitor inactive and DT40 TDP1 no CPT inconclusive.
`CC1CCC(NC(=O)C2CC(=O)N(c3ccc4c(c3)OCCO4)C2)CC1` (stereo not given) gave ATXN viability inactive, ATXN2 expr inh inactive, DT40 TDP1 CPT inactive, HepG2 tox inactive, TGFb inhibitor inactive and DT40 TDP1 no CPT inactive.
Screening CCN(CC)S(=O)(=O)c1ccc(C)c(NC(=O)CN2CCN(C)CC2)c1 returned ATXN viability inactive, DT40 TDP1 CPT inactive, HepG2 tox inactive, TGFb inhibitor inactive and DT40 TDP1 no CPT inactive.
Screening CCOC(=O)Cc1c(C)nc2c(-c3ccccc3)c(C)[nH]n2c1=O returned ATXN viability inactive, ATXN2 expr inh inactive, DT40 TDP1 CPT inactive, HepG2 tox inactive, TGFb inhibitor inactive and DT40 TDP1 no CPT inconclusive.
CC1Cc2cc(/C=C3/SC(N4CCC(C(N)=O)CC4)=NC3=O)ccc2O1 (stereo not given) was read as ATXN viability inactive, ATXN2 expr inh inactive, DT40 TDP1 CPT 14.6µM, HepG2 tox inactive, TGFb inhibitor inactive and DT40 TDP1 no CPT 18.4µM.
`CCc1ccc(NC(=O)CSc2nc(N)c(NC(=O)c3ccc(F)c(F)c3)c(=O)[nH]2)cc1` gave ATXN viability inactive, ATXN2 expr inh inactive, DT40 TDP1 CPT inactive, HepG2 tox inactive, TGFb inhibitor inactive and DT40 TDP1 no CPT inactive.
